A selection: hits, their analogues and other compounds. The true share with any hit is near 21%.
Cycloheximide cs = affects cycloheximide protein synthesis inhibition readout, counter-screen. cell reporter, cycloheximide protein synthesis inhibition counterscreen. AID 2314. max response, %. actives 12% (n = 300,000); in the data active = max response mostly above about 13%, no sharp cut-off; inactive = mostly below about 14%; also: read at 38.3 µM for the half of the compounds with a filed dose; 0% is about no effect
NS1 inh = blocks influenza NS1 protein function; actives 0.4% (n = 270,000); AID 2326; Potency, µM (top dose mostly 46.1 µM), without a hit: at the top dose activity, positive = more growth; calls by dose curve; also: potency is read from the fitted curve at half-maximal effect; actives are rising curves; nearly all actives have a fitted effect of over 50% in size
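Growth recovery, yeast-based: influenza A NS1 expressed in S. cerevisiae causes slow growth, and suppressors are detected by OD600. The parent strain without NS1 is used as positive control.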
Sm TGR block = inhibitors of Schistosoma mansoni thioredoxin glutathione reductase. Q962Y6. purified TGR, DTNB reduction, TNB absorbance 405 nm. Potency, µM (highest dose often 114 µM), without a hit: top-dose activity change, negative = inhibition, usual class: inhibitors. actives 3% (n = 360,000); also: potency is read from the fitted curve at half-maximal effect; % is scaled to controls: 0 for no effect and ±100 for the full control effect; nearly all actives have a fitted effect of over 60% in size
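TGR 20 nM + NADPH 100 uM (dispensed conc.), cpd preinc 15 min RT; start with NADPH (500 uM addition) then DTNB (15 mM addition). Kinetic TNB absorbance, 405 nm filter. Four-parameter Hill fit across titration.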
Pf growth 96h = inhibits malaria parasite growth, 96 h | P. falciparum luciferase reporter growth, 96 h | Potency, µM (highest dose often 28.7 µM), for the others: top-dose activity change, negative = inhibition, usual class: inhibitors | actives 6.9% (n = 320,000); also: potency is read from the fitted curve at half-maximal effect; % is scaled to controls: 0 for no effect and ±100 for the full control effect
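Cell-based qHTS: luciferase-tagged P. falciparum in erythrocytes (2% hematocrit, 0.05% parasitemia final) incubated with compounds for 96 hours, 37 C, 5% CO2; luciferase detection reagent then added and luminescence measured.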
Pf growth 48h = P. falciparum growth inhibition at 48 hours (one generation). P. falciparum luciferase growth in erythrocytes, 48 h. Potency, µM (top dose mostly 28.7 µM), for inactives: at the top dose activity change, negative = inhibition, most hits filed as inhibitors. actives 5.9% (n = 310,000). AID 504832; also: potency is read from the fitted curve at half-maximal effect; % is scaled to controls: 0 for no effect and ±100 for the full control effect
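Erythrocytes infected with P. falciparum carrying an integrated firefly luciferase reporter (2% hematocrit, 0.1% parasitemia final) were exposed to compounds in RPMI 1640 with 0.5% Albumax at 37 C, 5% CO2. Growth inhibition was scored as reduced luminescence.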
Shiga toxin inh = Shiga toxin inhibition | Vero cells, Shiga toxin protein synthesis inhibition reporter | inhibition, % at 38.7 µM | actives 9.2% (n = 290,000) | AID 2315; in the data active = inhibition mostly above about 28%, no sharp cut-off; inactive = mostly below about 43%; also: 0% is about no effect
* = called active by the depositor; ? = inconclusive; · = not tested or not shown; [ ] = another dose, or the depositor's remark. Unless noted, calls follow the shape of the dose curve; as a rule, active = well fitted curve in the direction sought with a large enough effect; inconclusive = small, poorly fitted or top-dose-only effect, or another doubt; inactive = no such curve, though single readings can be large; an effect the other way counts as inactive or inconclusive.

SMILES	Cycloheximide cs	NS1 inh	Sm TGR block	Pf growth 96h	Pf growth 48h	Shiga toxin inh
CCN(CC)C(=O)c1cc(C(C)(C)C)c(O)c(C(C)(C)C)c1	-4	-7%	-10%	10µM*	?	-7
CCN1C(=O)C(CC(=O)Nc2cccc(C(C)=O)c2)S/C1=N\c1ccccn1 (centres undefined)	1	0%	-11%	-11%	19%	18
N#Cc1nc(-c2ccccc2Cl)oc1N1CCCCC1	24*	-14%	-5%	5%	34%	129*
CC(=O)Nc1cc(C(=O)N2CCCC2)ccc1S(=O)(=O)c1ccc(C)cc1	-2	1%	-20%	1.2µM*	15%	-6
CC(=Nc1cccc(O)c1)c1sc2ccccc2c1O	55*	-17%	-3%	51%	-37%	111*
COC(=O)c1ccc(OC(=O)c2ccccc2F)cc1	1	-5%	-2%	?	-1%	-6
Cc1noc(C)c1NC(=O)NCCN1CCN(Cc2ccccc2)CC1	-3	-5%	14%	44%	36%	-6
COCC1CCN(C(=O)c2cc(COc3cncc(Cl)c3)on2)C1 (centres undefined)	-3	15%	-8%	?	14%	-3
Cc1nn(C(=O)c2ccccc2)c(C)c1Sc1ccc(Cl)cc1	·	·	6%	·	·	·
Cc1ccc(-n2c(C)cc(C=C(C#N)C#N)c2C)cc1	15	-3%	-36%	?	?	33
CCNc1nc(NC(N)=S)nc(NC(C)(C)C)n1	-2	5%	5%	17%	-13%	-19
C=C(C)CNC(=O)CCc1nnc(C2(c3ccc(Cl)cc3)CCC2)o1	44*	-5%	-17%	?	-1%	75*
C#CCOCCOCCOCCNc1nc(N2CCN(C(=O)[C@H]([C@@H](C)O)n3cc(CCCCN)nn3)CC2)nc(N2CCN(C(=O)[C@H](CCCCN)n3cc(CC(C)O)nn3)CC2)n1 (some centres undefined)	·	·	-18%	-10%	15%	·
O=c1[nH]c2ccccc2cc1CN(Cc1ccco1)S(=O)(=O)c1ccc(F)cc1	-2	-2%	?	-25%	13%	11
CCOc1ccc(CNc2ccc(CNc3ncn[nH]3)cc2)cc1	6	10%	·	?	45%	-2
COc1ccc(-c2cc(C(F)(F)F)n3ncc(C(=O)Nc4c(C)n(C)n(-c5ccccc5)c4=O)c3n2)cc1	-1	2%	-18%[57.1 µM]	50%	3%	-17
CCCc1ccc(OCC(=O)Nc2cc(S(=O)(=O)CC)ccc2O)cc1	-2	-1%	7%	12µM*	17%	2
CCOC(=O)C1CCCN(C(=O)c2ccc(NC(=O)CC3SC(N4CCCC4)=NC3=O)cc2)C1 (centres undefined)	·	·	3%	?	10µM*	·
Cc1ccnc(NS(=O)(=O)c2ccc(NC(=O)CSc3nc(-c4ccccc4)cc(=O)[nH]3)cc2)n1	-4	·	-1%	-16%	1%	18
CC(C)Oc1cccc(C(=O)NC(=S)Nc2cccc(C(F)(F)F)c2)c1	-4	6%	0%	65%	57%	13
CC1=C(C(=O)NC(C)CCc2ccccc2)C2(CCC(C)CC2)OC1=O (centres undefined)	-4	·	0%	?	?	-5
CCS(=O)(=O)N1N=C(c2cccc(NS(C)(=O)=O)c2)CC1c1cccs1 (centres undefined)	-3	-2%	-30%	?	-4%	-3
Nc1c(C(=O)NCc2ccccc2)sc2nc(N3CCOCC3)c3c(c12)CCCC3	-4	15%	-17%	12µM*	?	17
O=C(CSc1nc2ccccc2c(=O)n1-c1ccc(Cl)cc1)N/N=C/C=C/c1ccccc1[N+](=O)[O-]	-3	?	1%	9.3µM*	?	-8
CCOC(=O)c1cnc(SC2CC(=O)N(c3ccc(C)cc3)C2=O)nc1N (centres undefined)	-2	2%	?	0%	-2%	-4
SMILES	Cycloheximide cs	NS1 inh	Sm TGR block	Pf growth 96h	Pf growth 48h	Shiga toxin inh
CN(C)S(=O)(=O)c1cccc(-c2nnc(SCc3ccc4c(c3)OCCO4)o2)c1	33*	?	7%	?	17µM*	86
CCOc1c(Cl)cc(CNc2nnnn2C)cc1OC	1	22%	-22%	0%	5.9µM*	-9
Cc1ccc(C)c(NC(=O)c2cc(S(=O)(=O)N3CCN(c4cccc(Cl)c4)CC3)ccc2F)c1	·	·	1%	·	·	·
COc1ccc(CCN(C)C(=O)CSc2nnnn2C)cc1OC	0	·	-6%	10µM*	27%	15
COc1ccccc1N1CCN(C(=O)Cc2c(C(=O)O)c(C)cn2C)CC1	·	·	-4%	·	·	·
O=C(CSc1nc(=O)n(CCCN2CCOCC2)c2c1CCC2)Nc1ccccc1F	·	·	0%	12%	12%	·
CC(=O)Nc1ccc(/C=N/Nc2nncc3ccccc23)cc1	50*	0%	-12%	149%	211%	83*
